Laboratory results: PubChem BioAssay AID1839 (Johns Hopkins Ion Channel Center, 2009)
Out of some 2,400 compounds screened, about 220 (9.2%) were called active. The list comes from a sample in which actives are over-represented; it also holds similar structures and randomly drawn compounds. A number with no mark means an inactive call.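 The calls were made as follows: active = signal change above the mean of dofetilide-free buffer controls plus 3 SD, so a positive margin; inactive = the rest.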

Assay: thallium signal changes without hERG – cell-based, CHO-K1 parental line, FluxOR thallium flux, counter-screen for hERG block protection project, confirmation (AID 1839);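 also: compounds applied alone with no dofetilide to cells lacking hERG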
Conditions: CHO-K1 parental cells, FluxOR thallium flux fluorescence; at 10 µM

| SMILES | signal change vs control minus 3*SD hit threshold (margin above threshold, higher = more increase) |
| --- | --- |
| COc1cccc(C(=O)NNC(=O)C(=O)Nc2ccc(C)c(Cl)c2)c1 | 13.6% (active) |
| O=C(NCCCN1CCCC1=O)c1ccc(OC(F)(F)F)cc1 | -32.6% |
| Cn1cc(/C=C2\SC(=O)NC2=S)c2ccccc21 | -27.6% |
| O=C(Nc1cccnc1)c1ccc(COc2cc(Cl)ccc2Cl)o1 | -33.5% |
| O=c1c(O)c(-c2cccs2)oc2ccccc12 | 39.2% (active) |
| COc1ccc(-c2oc3ccccc3c(=O)c2OC(C)=O)cc1 | -22.3% |
| COc1ccc(OC(=O)Cc2cccc3ccccc23)cc1 | -30.2% |
| CCOc1cc(Br)c(C(=O)O)cc1OC | -30.9% |
| CC1CCc2sc(-c3n[nH]c(=S)o3)cc2C1 (stereo not given) | -19.1% |
| COc1ccccc1C(=O)NCc1ccc2c(c1)OCO2 | -31% |
| CCOc1ccc(N(CC)C(=O)COc2cc(=O)n(C)c3ccccc23)cc1 | -18.3% |
| CCCCN1C(=O)/C(=C2/Sc3ccc(Cl)cc3N2CC)SC1=S | -39.8% |
| S=c1nc(Cc2ccccc2)[nH]c2ccccc12 | 36% (active) |
| CCOc1ccccc1Nc1nc(-c2sc(C)nc2C)cs1 | -38.3% |
| COC(=O)CC1C(=O)NCCN1C(=S)NC(=O)c1sc2ccccc2c1Cl (stereo not given) | -17.8% |
| CCOC(=O)N1CCN(C(=O)c2ccc(C)c(S(=O)(=O)Nc3ccccc3)c2)CC1 | -15% |
| Cc1ccc(OCc2ccoc2C(=O)O)cc1C | -4.5% |
| O=C(COc1ccc2ccccc2c1)NNC(=O)C(=O)Nc1ccccc1 | 15.8% (active) |
| CCC(Cc1ccccc1)n1c(=S)[nH]c2ccccc2c1=O (stereo not given) | -32.2% |
| S=C(N/N=C/c1ccccc1Cl)Nc1cccc(Cl)c1Cl | -4.6% |
| COc1ccc(OC)c(NC(=O)C(=O)NNC(=O)c2cccs2)c1 | -26.1% |
| Cc1ccc(C(=O)CC(=O)c2ccccc2C)c(O)c1 | -34% |
| CCOc1cc(/C=C2/C(=O)ON=C2C)ccc1O | -38.8% |
| CCOc1ccc(S(=O)(=O)Nc2nc3ccccc3nc2-n2ccc(=NC(=O)c3cccs3)cc2)cc1 | -31.9% |
| COc1cccc(C(=O)NNC(=O)C(=O)Nc2ccc(C)cc2)c1 | 28.8% (active) |

| SMILES | signal change vs control minus 3*SD hit threshold (margin above threshold, higher = more increase) |
| --- | --- |
| CCc1ccc2[nH]c(=O)c(-c3ccccc3)c(O)c2c1 | -28.9% |
| S=c1nc(-c2ccccc2)c(-c2ccccc2)n[nH]1 | -37% |
| O=C1OCCC1Sc1nc2ccccc2c(=O)n1Cc1ccc(F)cc1 (stereo not given) | -13.7% |
| Cc1cccc(-n2c(=S)[nH]c3sc4c(c3c2=O)CCc2ccccc2-4)c1 | -27.1% |
| O=C(Nc1nnc(-c2ccc3c(c2)CCCC3)o1)C1COc2ccccc2O1 (stereo not given) | -35% |
| O=c1c(O)c(-c2ccc3c(c2)OCO3)oc2ccccc12 | -10.8% |
| Cn1c(=O)c2sc3c(c2n(CC(=O)Nc2ccccc2)c1=O)COC(C)(C)C3 | -33% |
| Cc1noc(C)c1-c1nnc(-c2ccc(C(F)(F)F)cc2)o1 | -18.1% |
| CCCN(CCC)C(=S)NC(=O)c1ccc(-c2ccccc2)cc1 | 18.5% (active) |
| COc1ccccc1C(=O)NNC(=O)C(=O)Nc1ccc(C)c(Cl)c1 | 55.4% (active) |
| CC(=O)c1ccc(S(=O)(=O)NCc2ccc(C(=O)N(C)CC(=O)Nc3cccc(F)c3)cc2)cc1 | -20.8% |
| CCOC(=O)C1=C(N)Oc2cc(O)ccc2C1c1cccnc1 (stereo not given) | -22.5% |
| COc1ccc(CCNC(=O)c2cc3ccccc3oc2=O)cc1 | -38.8% |
| COc1cc(Cl)c(C)cc1NC(=O)CSc1sc2c(O)cc(=O)[nH]c2c1C#N | -30.6% |
| Fc1cccc2sc(Nc3nnc(-c4ccccc4)o3)nc12 | 39.2% (active) |
| O=C(NC(=S)Nc1ccc(C(F)(F)F)cc1)c1csnn1 | 48.4% (active) |
| Cn1c(=O)c(-c2cc(=O)[nH][nH]2)c(O)c2ccccc21 | -23.6% |
| CN(C)S(=O)(=O)c1cc(NC2CC(=O)N(c3ccc(F)cc3)C2=O)ccc1Cl (stereo not given) | -30.5% |
| Cc1cccc(OCC(=O)NC2CCCc3ccccc32)c1C (stereo not given) | -39.9% |
| CC(=O)Cn1c(=O)c2c(nc3n2CCCN3Cc2ccccc2)n(C)c1=O | -25.8% |
| CCCn1c(SC(C)C(=O)N2CCOCC2)nc2ccc(Br)cc2c1=O (stereo not given) | -28.1% |
| COc1nnc(-c2ccc(C)c(S(=O)(=O)NC(C)(C)CO)c2)c2ccccc12 | -25.8% |
| Oc1c(N=NC(=S)Nc2ccccc2F)c2ccccc2n1Cc1ccccc1 | -17.5% |
| Cc1[nH]n2c(=O)cc(C(C)C)nc2c1-c1ccccc1 | -21.7% |
| Cc1cc(S(=O)(=O)N2CCOCC2)ccc1OCC(=O)NCc1ccco1 | -27.2% |
